# Source: the supplement of paper PMC10849652
# Targets with a hit are over-represented here; the source holds about 7,900 in all. About 0.6% of all pairs of compound and target were hits. Unmarked numbers belong to inactive results.
# Experiments:
# Test in all cases: log2 fold change, soluble protein after heating vs DMSO (PISA); higher = thermal stabilisation; K562 cells, 10 uM, 30 min; active = over 0.2 and 3.5 SD of the protein, either way, in both replicates (recomputed)
# [1] = compound: CN1CCN(CCOc2cc(OC3CCOCC3)c3c(Nc4c(Cl)ccc5c4OCO5)ncnc3c2)CC1 [saracatinib]
# Method in brief: (§1)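 Aliquots of K562 cells (2×10^6 cells/mL) treated with 10 μM compound for 30 min were heated for 3 min over 48°C-58°C. After pooling and extraction in PBS with 0.5% NP-40 at 4°C, soluble protein from a 21,000xg, 90 min spin was quantified by TMTpro 16plex LC-MS/MS with channel sums equalised. Thermal stability is expressed against control samples, from duplicates, as a log2 fold change.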
# [2] = compound: CN1CCN(c2nc(C3=C(c4c[nH]c5ccccc45)C(=O)NC3=O)c3ccccc3n2)CC1 [sotrastaurin]
# Method in brief: as §1
# [3] = compound: CN1CC[C@H](c2c(O)cc(O)c3c(=O)cc(-c4ccccc4Cl)oc23)[C@H](O)C1 [alvocidib]
# Method in brief: as §1
# [4] = compound: CN1CCc2c(c3ccccc3n2Cc2ccc(C(=O)NO)cc2)C1 [Tubastatin A]
# Method in brief: as §1
# [5] = compound: CNC(=O)C1=CC=CC=C1NC2=NC(=NC=C2Cl)NC3=C(C=C(C=C3)N4CCOCC4)OC
# Method in brief: as §1
# [6] = compound: CNC(=O)c1ccc(Nc2ncc(C(F)(F)F)c(NCc3nccnc3N(C)S(C)(=O)=O)n2)cc1 [defactinib]
# Method in brief: as §1
# [7] = compound: CNCc1ccc(-c2[nH]c3cc(F)cc4c3c2CCNC4=O)cc1 [rucaparib]
# Method in brief: as §1
# [8] = compound: CNc1nc(-c2ccc3c(N)n[nH]c3c2)cc(N2C[C@@H](C(=O)NC3CCCCC3)CC[C@H]2C)n1
# Method in brief: as §1
# [9] = compound: COC(=O)N[C@@H](C)CNc1nccc(-c2cn(C(C)C)nc2-c2cc(Cl)cc(NS(C)(=O)=O)c2F)n1 [encorafenib]
# Method in brief: as §1
# [10] = compound: COC(=O)[C@H](CCSC)NC(=O)C1=C(C=C(C=C1)NC[C@H](CS)N)C2=CC=CC=C2
# Method in brief: as §1
# [11] = compound: COC1=CC=C(C=C1)CN2C=CC3=C2C=C(C=C3)C(=O)NO
# Method in brief: as §1
# [12] = compound: CON(C)C(=O)N1N=C(c2cc(F)ccc2F)S[C@@]1(CCCN)c1ccccc1 [filanesib]
# Method in brief: as §1
# [13] = compound: CO[C@H]1C[C@@H]2CC[C@@H](C)[C@@](O)(O2)C(=O)C(=O)N2CCCC[C@H]2C(=O)O[C@H]([C@H](C)C[C@@H]2CC[C@H](n3cnnn3)[C@H](OC)C2)CC(=O)[C@H](C)/C=C(\C)[C@@H](O)[C@@H](OC)C(=O)[C@H](C)C[C@H](C)/C=C/C=C/C=C/1C [zotarolimus]
# Method in brief: as §1
# [14] = compound: COc1cc(C(=O)O)ccc1NC(=O)[C@@H]1N[C@@H](CC(C)(C)C)[C@](C#N)(c2ccc(Cl)cc2F)[C@H]1c1cccc(Cl)c1F [idasanutlin]
# Method in brief: as §1
# [15] = compound: COc1cc(Nc2ncc3c(n2)-c2ccc(Cl)cc2C(c2c(F)cccc2OC)=NC3)ccc1C(=O)O [alisertib]
# Method in brief: as §1
# [16] = compound: COc1cc2nc(-c3cc(F)ccc3O)nc(N[C@@H]3CNC[C@H]3C(C)(C)O)c2cc1OC
# Method in brief: as §1
# [17] = compound: COc1cc2ncnc(Nc3ccc(F)c(Cl)c3)c2cc1OCCCN1CCOCC1 [gefitinib]
# Method in brief: as §1
# [18] = compound: COc1cccc2cc(-c3nc([C@H]4CC[C@H](C(=O)O)CC4)n4ncnc(N)c34)[nH]c12
# Method in brief: as §1
# [19] = compound: CS(=O)(=O)CCNCc1ccc(-c2ccc3ncnc(Nc4ccc(OCc5cccc(F)c5)c(Cl)c4)c3c2)o1 [lapatinib]
# Method in brief: as §1
# [20] = compound: CS(=O)(=O)N1CCN(Cc2cc3nc(-c4cccc5[nH]ncc45)nc(N4CCOCC4)c3s2)CC1 [pictilisib]
# Method in brief: as §1
# Sequence of UniProt P04114 (P04114 whole entry, looked up): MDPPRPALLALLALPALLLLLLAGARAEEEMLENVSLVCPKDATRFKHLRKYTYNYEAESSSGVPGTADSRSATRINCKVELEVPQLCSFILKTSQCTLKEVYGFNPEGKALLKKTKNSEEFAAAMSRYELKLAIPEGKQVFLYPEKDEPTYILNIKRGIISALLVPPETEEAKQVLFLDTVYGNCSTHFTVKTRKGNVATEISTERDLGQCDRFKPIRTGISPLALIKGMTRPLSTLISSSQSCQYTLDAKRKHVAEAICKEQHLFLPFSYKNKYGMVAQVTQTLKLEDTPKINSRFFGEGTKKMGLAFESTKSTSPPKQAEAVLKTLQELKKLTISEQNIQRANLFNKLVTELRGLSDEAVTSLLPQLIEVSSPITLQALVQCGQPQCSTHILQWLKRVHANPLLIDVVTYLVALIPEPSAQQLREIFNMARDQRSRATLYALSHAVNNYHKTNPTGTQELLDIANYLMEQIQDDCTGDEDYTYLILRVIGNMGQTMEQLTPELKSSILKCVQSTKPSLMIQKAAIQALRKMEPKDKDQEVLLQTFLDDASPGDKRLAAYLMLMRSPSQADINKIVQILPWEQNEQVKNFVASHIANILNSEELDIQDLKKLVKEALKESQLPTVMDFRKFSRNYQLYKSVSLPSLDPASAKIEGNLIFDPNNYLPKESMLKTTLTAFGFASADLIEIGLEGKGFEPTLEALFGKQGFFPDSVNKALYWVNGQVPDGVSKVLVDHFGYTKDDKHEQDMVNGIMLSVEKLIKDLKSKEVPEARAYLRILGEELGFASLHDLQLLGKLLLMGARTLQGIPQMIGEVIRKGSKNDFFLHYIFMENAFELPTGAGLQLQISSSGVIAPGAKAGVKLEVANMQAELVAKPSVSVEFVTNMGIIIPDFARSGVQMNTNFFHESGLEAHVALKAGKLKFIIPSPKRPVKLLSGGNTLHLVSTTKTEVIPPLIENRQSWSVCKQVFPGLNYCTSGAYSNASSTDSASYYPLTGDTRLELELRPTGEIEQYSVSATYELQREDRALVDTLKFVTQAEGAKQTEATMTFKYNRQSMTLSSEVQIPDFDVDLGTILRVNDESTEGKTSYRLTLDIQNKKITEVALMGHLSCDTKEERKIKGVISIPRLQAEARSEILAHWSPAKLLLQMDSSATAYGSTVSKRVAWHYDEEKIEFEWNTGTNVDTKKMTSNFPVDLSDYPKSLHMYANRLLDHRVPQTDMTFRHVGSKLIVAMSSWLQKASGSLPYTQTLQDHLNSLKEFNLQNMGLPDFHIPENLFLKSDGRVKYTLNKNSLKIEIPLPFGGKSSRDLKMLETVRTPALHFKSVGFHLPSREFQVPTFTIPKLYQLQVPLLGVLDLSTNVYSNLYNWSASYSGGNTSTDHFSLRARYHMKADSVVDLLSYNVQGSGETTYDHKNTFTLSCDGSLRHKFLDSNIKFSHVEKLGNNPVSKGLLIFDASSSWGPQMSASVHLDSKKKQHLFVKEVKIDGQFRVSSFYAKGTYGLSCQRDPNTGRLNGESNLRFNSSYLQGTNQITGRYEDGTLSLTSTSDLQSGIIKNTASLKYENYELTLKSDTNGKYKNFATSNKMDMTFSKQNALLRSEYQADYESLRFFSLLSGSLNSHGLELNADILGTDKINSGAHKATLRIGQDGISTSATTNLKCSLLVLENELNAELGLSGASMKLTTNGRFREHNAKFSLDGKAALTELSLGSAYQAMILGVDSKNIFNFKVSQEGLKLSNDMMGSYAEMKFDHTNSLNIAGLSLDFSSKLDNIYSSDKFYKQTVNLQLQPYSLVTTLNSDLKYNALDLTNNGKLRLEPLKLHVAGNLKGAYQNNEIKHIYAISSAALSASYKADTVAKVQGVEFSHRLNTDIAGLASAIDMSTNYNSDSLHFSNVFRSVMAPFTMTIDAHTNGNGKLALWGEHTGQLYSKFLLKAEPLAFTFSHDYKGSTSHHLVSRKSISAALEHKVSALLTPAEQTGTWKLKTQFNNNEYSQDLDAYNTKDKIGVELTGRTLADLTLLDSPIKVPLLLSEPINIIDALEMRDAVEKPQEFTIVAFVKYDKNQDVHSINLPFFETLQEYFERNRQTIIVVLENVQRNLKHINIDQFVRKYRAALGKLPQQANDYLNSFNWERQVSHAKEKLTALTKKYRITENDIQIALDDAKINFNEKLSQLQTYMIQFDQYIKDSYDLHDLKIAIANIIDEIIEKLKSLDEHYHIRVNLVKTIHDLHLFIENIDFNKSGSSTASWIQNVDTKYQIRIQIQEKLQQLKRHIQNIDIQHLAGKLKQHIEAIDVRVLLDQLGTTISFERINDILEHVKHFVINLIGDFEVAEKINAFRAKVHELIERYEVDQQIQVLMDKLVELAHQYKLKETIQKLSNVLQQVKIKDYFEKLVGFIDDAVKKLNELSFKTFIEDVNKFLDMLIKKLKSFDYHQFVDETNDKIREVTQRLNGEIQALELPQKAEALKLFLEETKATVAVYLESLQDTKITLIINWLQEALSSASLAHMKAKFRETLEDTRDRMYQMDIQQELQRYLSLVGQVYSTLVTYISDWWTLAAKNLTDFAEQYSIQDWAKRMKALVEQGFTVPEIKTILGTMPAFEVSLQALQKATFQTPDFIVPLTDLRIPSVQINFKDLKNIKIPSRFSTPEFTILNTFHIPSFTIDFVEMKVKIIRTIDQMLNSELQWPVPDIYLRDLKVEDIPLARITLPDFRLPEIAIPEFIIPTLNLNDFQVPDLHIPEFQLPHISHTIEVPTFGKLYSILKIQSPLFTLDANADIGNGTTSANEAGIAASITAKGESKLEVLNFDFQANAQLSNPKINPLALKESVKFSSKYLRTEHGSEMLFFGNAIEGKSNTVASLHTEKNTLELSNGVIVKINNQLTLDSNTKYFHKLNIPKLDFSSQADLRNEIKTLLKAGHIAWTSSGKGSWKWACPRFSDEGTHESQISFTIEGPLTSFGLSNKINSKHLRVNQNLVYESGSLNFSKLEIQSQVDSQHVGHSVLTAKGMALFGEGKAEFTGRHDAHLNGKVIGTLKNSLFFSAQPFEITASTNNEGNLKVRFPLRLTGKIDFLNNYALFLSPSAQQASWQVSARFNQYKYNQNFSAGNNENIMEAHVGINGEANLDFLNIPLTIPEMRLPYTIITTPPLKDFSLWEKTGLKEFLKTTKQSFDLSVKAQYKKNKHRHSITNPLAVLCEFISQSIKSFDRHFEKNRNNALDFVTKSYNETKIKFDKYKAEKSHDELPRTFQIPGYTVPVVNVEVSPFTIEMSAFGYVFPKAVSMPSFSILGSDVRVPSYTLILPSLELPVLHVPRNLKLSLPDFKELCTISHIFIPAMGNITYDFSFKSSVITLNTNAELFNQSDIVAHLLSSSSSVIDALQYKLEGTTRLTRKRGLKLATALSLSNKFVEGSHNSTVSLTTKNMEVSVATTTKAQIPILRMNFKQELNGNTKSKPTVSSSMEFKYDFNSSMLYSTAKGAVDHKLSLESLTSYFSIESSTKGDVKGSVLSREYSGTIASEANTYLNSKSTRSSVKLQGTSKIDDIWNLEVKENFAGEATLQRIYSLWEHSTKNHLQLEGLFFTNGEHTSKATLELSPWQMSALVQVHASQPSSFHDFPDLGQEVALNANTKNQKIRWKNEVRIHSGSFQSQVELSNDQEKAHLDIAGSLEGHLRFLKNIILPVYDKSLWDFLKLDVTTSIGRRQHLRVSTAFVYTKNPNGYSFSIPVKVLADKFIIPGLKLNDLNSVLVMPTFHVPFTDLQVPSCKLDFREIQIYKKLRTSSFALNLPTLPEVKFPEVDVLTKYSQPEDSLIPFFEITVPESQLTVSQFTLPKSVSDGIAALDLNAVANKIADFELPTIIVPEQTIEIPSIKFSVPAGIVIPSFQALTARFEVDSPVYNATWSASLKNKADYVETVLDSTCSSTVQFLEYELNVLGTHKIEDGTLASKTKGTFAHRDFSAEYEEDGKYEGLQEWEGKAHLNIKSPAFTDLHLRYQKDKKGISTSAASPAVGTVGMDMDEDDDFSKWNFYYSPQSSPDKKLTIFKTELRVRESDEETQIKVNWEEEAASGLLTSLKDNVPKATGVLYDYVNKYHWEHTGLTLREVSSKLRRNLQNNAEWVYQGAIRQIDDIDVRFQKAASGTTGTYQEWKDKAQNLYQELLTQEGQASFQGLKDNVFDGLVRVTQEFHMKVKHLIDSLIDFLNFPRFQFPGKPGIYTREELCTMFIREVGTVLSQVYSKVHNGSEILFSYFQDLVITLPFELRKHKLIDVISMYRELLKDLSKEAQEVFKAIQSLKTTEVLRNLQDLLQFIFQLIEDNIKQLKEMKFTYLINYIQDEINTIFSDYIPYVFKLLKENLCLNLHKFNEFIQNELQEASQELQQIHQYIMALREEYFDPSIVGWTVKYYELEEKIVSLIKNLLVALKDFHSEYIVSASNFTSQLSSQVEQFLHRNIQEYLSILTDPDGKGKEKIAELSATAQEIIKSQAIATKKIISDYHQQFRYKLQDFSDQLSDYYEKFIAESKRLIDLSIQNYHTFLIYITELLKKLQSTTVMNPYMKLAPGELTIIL
# Sequence of UniProt Q9Y673 (Q9Y673 whole entry, looked up): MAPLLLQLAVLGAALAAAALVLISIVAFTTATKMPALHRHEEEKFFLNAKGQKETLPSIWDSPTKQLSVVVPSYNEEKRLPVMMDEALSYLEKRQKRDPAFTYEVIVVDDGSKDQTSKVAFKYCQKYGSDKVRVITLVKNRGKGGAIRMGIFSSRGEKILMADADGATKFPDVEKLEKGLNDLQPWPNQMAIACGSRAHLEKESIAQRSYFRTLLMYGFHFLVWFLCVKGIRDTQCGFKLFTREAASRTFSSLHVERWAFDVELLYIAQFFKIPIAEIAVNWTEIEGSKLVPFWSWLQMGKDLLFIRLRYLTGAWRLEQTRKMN
# Sequence of UniProt Q9Y2Y0 (Q9Y2Y0 whole entry, looked up): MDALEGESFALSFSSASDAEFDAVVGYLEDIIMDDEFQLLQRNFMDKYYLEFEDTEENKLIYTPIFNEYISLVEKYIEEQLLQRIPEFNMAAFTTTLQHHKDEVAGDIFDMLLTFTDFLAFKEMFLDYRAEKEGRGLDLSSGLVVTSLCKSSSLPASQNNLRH
Target,log2 fold change [1],log2 fold change [2],log2 fold change [3],log2 fold change [4],log2 fold change [5],log2 fold change [6],log2 fold change [7],log2 fold change [8],log2 fold change [9],log2 fold change [10],log2 fold change [11],log2 fold change [12],log2 fold change [13],log2 fold change [14],log2 fold change [15],log2 fold change [16],log2 fold change [17],log2 fold change [18],log2 fold change [19],log2 fold change [20]
AGPS (UniProt O00116),-0.01,0.018,-0.058,-0.011,0.032,-0.039,-0.017,0.047,0.009,-0.042,0.074,-0.145,0.05,-0.037,-0.03,-0.044,0.069,0.048,0.018,-0.003
ACSF3 (UniProt Q4G176),0.079,0.002,0.026,-0.067,0.099,-0.058,-0.051,-0.016,0.146,-0.019,-0.099,-0.045,-0.01,0.051,0.001,-0.053,-0.096,0.054,-0.004,0.064
ATP9B (UniProt O43861),0.13,-0.185,0.008,-0.055,-0.02,-0.025,0.081,-0.027,0.058,0.06,-0.019,0.192,-0.054,0.022,-0.039,0.023,0.101,0.178,0.019,0.012
ALG5 (UniProt Q9Y673),-0.011,-0.071,-0.088,0.005,0.016,-0.055,-0.113,0.008,-0.025,-0.036,0,-0.054,0.039,-0.139,0.675,0.095,0.023,0.013,0.046,0.075
AGPAT3 isoform 3 (UniProt Q9NRZ7),0.01,-0.084,-0.061,0.019,0.012,-0.037,-0.036,-0.045,-0.001,0.008,-0.083,-0.106,0.048,-0.149,0.012,0.083,0.012,0.005,0.004,-0.013
APOB (UniProt P04114),-0.139,-0.17,-0.014,-0.021,0.012,0.05,-0.197,-0.364,0.04,-0.005,0.034,-0.86 (active),-0.013,-0.039,0,-0.384,-0.129,0.164,-0.352,0.078
ALDH18A1 (UniProt P54886),-0.038,-0.178,0.063,-0.027,-0.065,-0.122,0.001,-0.281,0.098,-0.047,-0.024,-0.01,0.045,-0.233,-0.09,0.215,-0.18,0.067,-0.652 (active),-0.101
ARL2BP (UniProt Q9Y2Y0),0.093,-0.047,-0.021,0.082,0.002,-0.153,0.055,0.147,-0.12,-0.055,0.287,-0.061,0.062,-0.012,-0.074,-0.049,0.028,0.02,-0.025,0.098
